HCMV antiviral: human cytomegalovirus inhibition | HFF cells, HCMV-luciferase reporter, 72 h; active compounds read low | activity change, negative = inhibition, % at 57.5 µM | 410,000 tested, 4.5% active | AID 1259415; in the data active = activity change below about -60%; inconclusive = no clear call, values can overlap the other calls; inactive = above about -39%
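Two-dose cell screen: HFF monolayers treated with compounds and infected with luciferase-expressing HCMV at 1 PFU/cell, 72 h at 37C, then lysed for luciferase measurement.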
Pf growth 96h: P. falciparum growth inhibition at 96 hours; P. falciparum luciferase reporter growth, 96 h; Potency, µM (titrated, usually from 28.7 µM), without a hit: at the top dose activity change, negative = inhibition, most hits filed as inhibitors; 320,000 tested, 6.9% active; note: potency is the fitted concentration of half-maximal effect
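Two parasite generations (96 h, 37 C, 5% CO2) of compound exposure in infected erythrocytes (0.05% parasitemia, 2% hematocrit). Luciferase-reporter P. falciparum; decreased luminescence indicates inhibited growth, aimed at apicoplast-acting delayed death.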
Pf growth 48h: inhibits P. falciparum growth in the first generation, 48 h | 310,000 tested, 5.9% active | P. falciparum luciferase growth in erythrocytes, 48 h | Potency, µM (doses to about 28.7 µM), without a hit: at the top dose activity change, negative = inhibition, hits mostly inhibitors; note: potency is the fitted concentration of half-maximal effect
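First compound was added to culture medium, then infected red cells at 0.1% parasitemia and 2% hematocrit (final). After incubation at 37 C under 5% CO2, luciferase detection reagent was dispensed and light output recorded.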
HCV inh: HCV inhibition; Huh7.5.1 HCVcc-Cre infection, luciferase reporter, 44 h; Potency, µM (series often up to 41.8 µM), inactives show at the top dose activity change, negative = inhibition, hits mostly inhibitors; 340,000 tested, 3.4% active; AID 651820; note: potency is the fitted concentration of half-maximal effect
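Cells seeded at 1,000/well and cultured 4 h, then compounds added followed by HCVcc-Cre virus (~0.5 moi). After 44 h further culture, luciferase substrate was added, plates held 15 min at room temperature, and luminescence read for 15 sec.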
MARV entry inh: blocks Marburg virus binding to or entry into cells; Marburg virus pseudotyped entry inhibition, cell reporter; Potency, µM (doses to about 37.8 µM), for the others: top-dose activity change, negative = inhibition, actives largely listed as inhibitors; 300,000 tested, 1.8% active; AID 540276; calls by dose curve; tested in HEK293 cells; note: potency is the fitted concentration of half-maximal effect
Lassa entry inh: blocks Lassa virus binding to or entry into cells. Lassa virus pseudotype entry inhibition, cell reporter. AID 540256. Potency, µM (series often up to 37.9 µM), for the others: at the top dose activity change, negative = inhibition, most hits filed as inhibitors. 300,000 tested, 1.2% active; calls by dose curve; tested in HEK293 cells; note: potency is the fitted concentration of half-maximal effect; nearly all actives have a fitted effect of over 50% in size
Active calls of the source: *; u = inconclusive; x = not tested or not shown; [ ] = remark or other dose. Compounds with a hit are over-represented: about 14% of the library has one in this group of screens. Unless noted, calls come from the whole dose curve; as a rule, active = well fitted inhibition curve with a large enough effect; inconclusive = small, poorly fitted or top-dose-only effect, or another doubt; inactive = no such curve, though single readings can be large or run the other way. % is set by controls: 0 for no effect and ±100 for the full control effect.

SMILES	HCMV antiviral	Pf growth 96h	Pf growth 48h	HCV inh	MARV entry inh	Lassa entry inh
C/C=C/C(=O)N1c2ccc(C)cc2C(C)=CC1(C)C	-12	40%	90%	-2%	x	x
COc1cccc(-c2nnc3sc(C4CCCCC4)nn23)c1	-84*	3%	x	-28%	15%	-7%
Cc1c(NC(=O)c2ccco2)cccc1C(=O)NN1C(=O)c2ccccc2C1=O	1	15µM*	41%	4%	x	x
CSc1nc(Sc2ccc(Cl)cc2)c2ccccc2n1	-20	4.7µM*	2.6µM*	-11%	8%	22%
Cn1c(=O)c2c(nc(Cl)n2Cc2ccc(Cl)c(Cl)c2)n(C)c1=O	27	0%	0%	u	1%	-6%
Cc1cccc(-n2c(SCC(=O)NC3CCCC3)nnc2-c2ccoc2C)c1	-32	22%	13µM*	-12%	-20%	-10%
C[C@@H]1CC[C@H]2C(=O)N3[C@@H](CC[C@@H](C)[C@@H]3c3ccc(Br)cc3)C(=O)N2[C@@H]1c1ccc(Br)cc1	x	x	x	x	-25%[14.2 µM]	x
O=S(=O)(c1ccc(Cl)cc1)N1CCC(O)(CN2CCN(Cc3ccccc3)CC2)CC1	-35	6%	-26%	13µM*	u	-29%
COCCNC(=O)c1ccc(N2CCCCC2)c(NS(=O)(=O)c2ccc(C)cc2)c1	16	400%	5.2µM*	22%	3%	-3%
CSc1ccc(CCNC(=O)C(C)n2c(C)c3cnn(-c4ccccc4)c(=O)c3c2C)cc1 (centres undefined)	-12	x	x	x	4%[46.1 µM]	-12%[46.1 µM]
CCC1(c2ccccc2)SC(=O)NC1=O (centres undefined)	-22	x	x	31%	u	11%
CCOC(=O)C1CCN(C(c2cccnc2)c2c(NC(=O)c3ccco3)sc(C)c2C)CC1 (centres undefined)	-97*	-4%	0.29µM*	6.3µM*	u	u
NS(=O)(=O)c1ccc(N/N=C/c2ccccc2C(=O)O)c([N+](=O)[O-])c1	-24	3%	44%	-12%	-16%[46.1 µM]	4%
CSc1ncc(C(=O)Nc2ccc(Br)cn2)c(C)n1	-6	1.9µM*	u	-26%	x	x
C(=N\Nc1nc(N2CCCCC2)nc(N2CCCCC2)n1)/c1c[nH]c2ccccc12	27	6.6µM*	u	u	x	x
CNC[C@@H](Cc1ccccc1)NC[C@@H](CC1CCCCC1)NCCCc1ccccc1	-101*	u	u	u	x	x
CCn1c(=O)c2cc(C(=O)NCCc3cc(OC)ccc3OC)sc2c2ccccc21	-10	x	x	x	-2%[46.1 µM]	6%[46.1 µM]
CCOC(=O)[C@]12CCC=C1N(Cc1ccc3c(c1)OCO3)C(=O)[C@H](CC(=O)NCc1cccc(C(F)(F)F)c1)C2	13	x	x	x	x	x
O=C(NCc1ccc(Cl)cc1)c1cc2c(s1)-c1ccccc1SC2	-14	x	x	x	u	-4%[46.1 µM]
CCCN1C(=O)C2(OCCO2)c2cc(Cl)ccc21	23	7%	11%	-19%	x	x
Brc1ccc(-c2ccc(/C=N/Nc3nc(N4CCOCC4)nc(N4CCOCC4)n3)o2)cc1	u	11%	12µM*	u	4µM*	-12%[46.1 µM]
C/C(=N\NC(N)=S)c1ccc(Cl)s1	-67*	u	-15%	-10%	-11%	-11%
COc1ccc([C@@H]2[C@@H]3C(=O)N(C(C)(C)C)C(=O)[C@@H]3[C@]3(Cc4ccc(Cl)cc4)C(=O)N(c4ccc(C)cc4)C(=O)N23)cc1	2	6.6µM*	13µM*	3%	x	x
CCN1CCN(c2cc(C)c3cc(NC(=O)c4cccnc4Cl)ccc3n2)CC1	34	x	x	u	u	-3%
COc1ccc(C=O)c(OCc2cn(CC(=O)c3ccc(O)cc3)nn2)c1	-5	x	x	31%	x	0%[46.1 µM]
SMILES	HCMV antiviral	Pf growth 96h	Pf growth 48h	HCV inh	MARV entry inh	Lassa entry inh
Cc1ccc2nc(NCCNC(=O)c3ccccc3)c(C#N)cc2c1	3	u	10%	u	x	x
O=C(CCC1CCCC1)NNC(=O)c1ccccc1O	2	36%	u	5%	8%	7%
CCC(CC)C(=O)N1CC(=O)Nc2ccc(C)cc2C1c1ccccc1 (centres undefined)	-13	u	u	-5%	x	x
C[C@H]1[C@@H](NS(=O)(=O)c2cn(C)cn2)CC[C@@]23CCCN2C(=O)CCC[C@@H]13	-102*	x	x	x	x	x
CC(C)[C@@H]1CC[C@H](C)C[C@H]1OP(N)(=O)c1ccccc1 (some centres undefined)	x	x	x	x	-2%	x
COc1ccc(Cl)cc1NC(=O)N1CCN(c2ccccc2OC)CC1	-33	u	6.6µM*	-13%	u	u
Cc1ccccc1C(=O)Nc1ccc(S(=O)(=O)N2CCC(c3nc4ccccc4s3)CC2)cc1	4	x	x	x	-9%[46.1 µM]	-4%[46.1 µM]
O=C(Nc1ccccc1-c1ccccc1)c1ccco1	-11	1.3µM*	32%	u	-5%	-17%
CCCCC(=O)N(C)c1c(CC)nc2c(OCC(=O)N3CCOCC3)cccn12	8	x	x	x	x	x
CCOc1ccc(NC(=O)C2CCCN(S(=O)(=O)c3ccc4c(c3)C(C)(C)C(=O)N4C)C2)cc1 (centres undefined)	89	x	x	x	x	x
Cc1cccn2c(=O)c3cc(C(=O)NCC4CCCO4)c(=N)n(C4CCCCC4)c3nc12 (centres undefined)	-14	1.3µM*	u	u	u	u
Cc1nc2ccc(F)cc2cc1C(=O)NC(C)C	-7	x	21%	8%	4%	18%
COc1cccc(-c2nnc3sc(-c4ccccc4)nn23)c1	43	3.3µM*	u	u	18%	-8%
CCC(C)NC(=O)c1ccccc1NC(=O)c1ccc(CSc2ccccc2)cc1 (centres undefined)	7	0%	12µM*	-6%	-23%	u
COc1ccc(NC(=O)CCCSc2ccccc2)cc1S(N)(=O)=O	u	u	u	-5%	1%[46.1 µM]	-15%
CCC(O)(c1ccc(OC)cc1)C(CN1CCOCC1)c1ccccc1 (centres undefined)	u	u	u	10%	x	x
CCOC(=O)c1cnc(-n2nc(C)cc2C)nc1Nc1ccc(C)cc1	26	u	u	5%	u	11%
COC(=O)c1ccc(N2CCN(CC(=O)c3ccc(-c4ccccc4)cc3)CC2)c([N+](=O)[O-])c1	15	u	12µM*	0%	23%	18%
CCOc1ccccc1C(=O)NC1CCNCC1	-6	13µM*	0%	4%	x	x
Cc1nnc(N/N=C\c2ccc(-c3ccccc3[N+](=O)[O-])o2)n1N	127	u	-8%	-27%	u	12%
COc1ccc(-c2noc(CCCCC(=O)N3CCN(c4cc(C)ccc4C)CC3)n2)cc1	-96*	x	x	u	x	x
CC1=Nc2ccccc2N=C(NC(=O)CSc2nnnn2-c2ccccc2)C1c1ccccc1 (centres undefined)	u	-20%	u	u	u	-13%

Source: PubChem (National Center for Advancing Translational Sciences (NCATS))
